The campaign covered roughly 2,400 compounds. About 750 (31%) were called active. This is one part of the list. A number with no mark means an inactive call.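 How the source made its calls: active means median signal gain over dofetilide-blocked control wells reaching their mean plus 3 SD, so readout 1 at least 0; inactive means the rest.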

Voltage-gated inwardly rectifying potassium channel KCNH2 (Homo sapiens), sequence (Q12809 whole entry, looked up): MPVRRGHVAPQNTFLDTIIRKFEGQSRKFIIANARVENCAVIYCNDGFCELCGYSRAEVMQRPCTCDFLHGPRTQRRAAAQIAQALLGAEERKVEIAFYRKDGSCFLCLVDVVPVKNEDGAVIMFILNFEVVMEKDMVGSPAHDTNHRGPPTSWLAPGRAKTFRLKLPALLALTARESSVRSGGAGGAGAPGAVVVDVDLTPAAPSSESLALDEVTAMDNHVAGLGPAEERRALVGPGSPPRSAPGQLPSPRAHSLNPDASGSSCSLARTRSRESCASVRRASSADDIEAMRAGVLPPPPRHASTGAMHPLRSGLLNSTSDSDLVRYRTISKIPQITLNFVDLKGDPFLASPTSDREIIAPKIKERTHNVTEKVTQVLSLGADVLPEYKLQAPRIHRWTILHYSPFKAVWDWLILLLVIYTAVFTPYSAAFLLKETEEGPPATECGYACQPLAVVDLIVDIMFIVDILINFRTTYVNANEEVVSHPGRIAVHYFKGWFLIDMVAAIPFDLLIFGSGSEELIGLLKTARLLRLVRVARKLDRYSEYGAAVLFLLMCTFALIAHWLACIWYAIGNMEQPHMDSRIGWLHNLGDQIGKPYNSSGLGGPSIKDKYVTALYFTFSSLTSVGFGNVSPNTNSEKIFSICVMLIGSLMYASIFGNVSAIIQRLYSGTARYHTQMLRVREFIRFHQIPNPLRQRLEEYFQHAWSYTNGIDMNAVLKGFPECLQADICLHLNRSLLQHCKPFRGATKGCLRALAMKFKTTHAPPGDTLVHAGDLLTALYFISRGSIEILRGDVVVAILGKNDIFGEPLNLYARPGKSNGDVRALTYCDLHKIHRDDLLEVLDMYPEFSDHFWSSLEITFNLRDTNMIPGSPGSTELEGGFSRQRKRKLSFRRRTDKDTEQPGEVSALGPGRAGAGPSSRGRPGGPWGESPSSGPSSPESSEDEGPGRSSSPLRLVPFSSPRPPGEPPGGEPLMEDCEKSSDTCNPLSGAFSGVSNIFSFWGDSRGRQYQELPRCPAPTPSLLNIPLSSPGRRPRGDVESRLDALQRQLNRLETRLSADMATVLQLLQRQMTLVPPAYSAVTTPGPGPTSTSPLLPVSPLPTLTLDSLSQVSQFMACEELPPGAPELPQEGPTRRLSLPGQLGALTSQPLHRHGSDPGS

The experiment has as its target Voltage-gated inwardly rectifying potassium channel KCNH2 (Homo sapiens) (UniProt Q12809). Briefly: modulators restoring hERG flux under dofetilide – cell-based, thallium flux, duplicate retest, dofetilide IC70, confirmation (AID 1835). As to conditions: hERG cell line, FluxOR thallium flux, dofetilide-blocked; at 10 µM; hits give high values.
For `CCC1=C(OC(=O)N(CC)CC)N2C(=O)OC(=NCC3CC3)[C@]2(C)[C@H]2C1=CC[C@H]1C(=O)N(C)C(=O)[C@H]12`, the activity increase over dofetilide control, less the hit threshold was -1%. The result for `O=C(C1CCN(S(=O)(=O)c2cc(Cl)ccc2Cl)CC1)N1CCOCC1` reads -16%; that for `Cc1cc(OCC(=O)Nc2cc(S(=O)(=O)N3CCOCC3)ccc2N2CCCC2)ccc1C(C)C`, -7%; that for `CSc1nsc(SCC(=O)Nc2ccccc2C(=O)O)n1`, 2% (active). The result for `CCn1c2ccccc2c2cc(NC(=O)COc3ccccc3)ccc21` reads -20%. The result for `CSc1nc(C)c(Cc2ccccc2)c(=O)[nH]1` reads -20%; that for `O=C(Nc1cccnc1)c1cc(-c2cccs2)on1`, -16%. In the case of `O=C(COc1ccc2ccccc2c1)Nc1ccc(Br)cc1C(=O)O`, the activity increase over dofetilide control, less the hit threshold was -10%.

As to `CCOC(=O)c1sc(NN=C(C(=O)OC)C(=O)OC)c(C(=O)OCC)c1C`, the activity increase over dofetilide control, less the hit threshold is 19% (active). Take `Cc1ccc(Nc2nc(-c3ccncc3)cs2)cc1`: the activity increase over dofetilide control, less the hit threshold is -8%.

Take `O=C(O)CN1C(=O)C(=O)N(Cc2ccc(C(F)(F)F)cc2)C1=O`: the activity increase over dofetilide control, less the hit threshold is 6% (active). The result for `CCC1(c2ccc(Cl)cc2)NC(=S)N(c2ccccc2)N1` (configuration not stated) reads 96% (active); that for `CCOC(=O)c1nc(C)n(-c2ccc(Cl)cc2)n1`, -1%. Next, `Cc1cccc(N2CCN(C(=O)Cc3c(C(=O)O)[nH]c4ccc(Cl)cc34)CC2)c1C`: -14%. The result for `Cc1ccc2nc(-c3ccncc3)cc(C(=O)Nc3ccc4c(c3)OCCO4)c2c1` reads -15%.

In the case of `CNC(=O)c1ccc(NC(=O)CN2c3cccc4cccc(c34)S2(=O)=O)cc1`, the activity increase over dofetilide control, less the hit threshold is 61% (active). Next, `CC(NS(=O)(=O)c1ccccc1)C(N)=O` (configuration not stated): -10%. Next, `O=C(CSc1nnc(NC(=O)c2ccc(S(=O)(=O)N3CCOCC3)cc2)s1)Nc1ccccc1C(F)(F)F`: -13%. Turning to `Cc1ccc2oc3c(c(=O)c2c1)C(c1cccs1)N(CCCN(C)C)C3=O` (configuration not stated), the activity increase over dofetilide control, less the hit threshold was 11% (active). Next, `C/C(=N\Nc1cc(N2CCOCC2)ncn1)c1cccc([N+](=O)[O-])c1`: -24%. The result for `O=Cc1cc(-c2ccccc2)[nH]c1-c1ccccc1` reads -19%. Next, `Cc1cc(Cl)ccc1OC(C)C(=O)NCCc1ccc2c(c1)OCCO2` (configuration not stated): -16%. In the case of `Cc1ccccc1NC(=O)CC1S/C(=N/c2nccs2)N(C)C1=O` (configuration not stated), the activity increase over dofetilide control, less the hit threshold is 0%. Next, `COc1cccc(N=Nc2ccc(O)c3ncccc23)c1`: 25% (active); `O=C(NC(=S)Nc1nc2ccc(F)cc2s1)c1ccco1`: 65% (active); `CCN(CC)c1ccc(NC(=S)NC(=O)c2ccco2)cc1`: 48% (active). Next, `CC(C)(C)C(=O)NC(=S)N1CCOCC1`: 3% (active).

For `Cc1ccc(NS(=O)(=O)c2cn(C)c(=O)n(C)c2=O)c(C)c1`, the activity increase over dofetilide control, less the hit threshold is 0% (active). The result for `O=S(=O)(NCc1ccc(Cl)cc1Cl)c1ccc(N2CCOCC2)nc1` reads -25%; that for `S=C(NCCc1ccccc1)N/N=C/c1c(Cl)cccc1Cl`, -12%; that for `O=C(N=Nc1c(O)[nH]c2ccc([N+](=O)[O-])cc12)c1cc(-c2ccccc2Cl)nc2ccccc12`, 97% (active). The result for `c1ccc(OCc2nn3c(Cn4cnc5ccccc54)nnc3s2)cc1` reads -10%; that for `CCOC(=O)c1c(-c2ccccc2)csc1NC(=S)NC`, 7% (active); that for `COCCCn1c(=S)[nH]c2sc3c(c2c1=O)CCCC3`, 29% (active). The result for `CCOC(=O)N1CCN(C(=O)CN(c2ccc(OCC)cc2)S(C)(=O)=O)CC1` reads -19%; that for `NC(=O)CSc1nc2ccccc2c(=O)n1CCc1ccccc1`, -8%; that for `CCC(NS(=O)(=O)c1ccc(OC)cc1)C(=O)O` (configuration not stated), -13%.

As to `O=C(COC(=O)/C=C/c1ccc2c(c1)OCO2)NC1CC1`, the activity increase over dofetilide control, less the hit threshold was -20%. The result for `O=C(CN1CCN(Cc2ccccc2)CC1)NCc1ccccc1Cl` reads -1%. On to `FC(F)c1nnc2c(Cl)cc(C(F)(F)F)cn12`, for which the activity increase over dofetilide control, less the hit threshold was -11%. Next, `CN(C(=S)NC(=O)c1ccccc1Br)C1CCCCC1`: 1% (active). The result for `CCOC(=O)Cn1cc(C=O)c2ccccc21` reads -17%. Next, `O=[N+]([O-])c1ccc(Nc2ccc(Cl)cc2)nc1`: -17%.

Regarding `COc1cccc(C2C3=C(N=c4s/c(=C\c5ccc(OCC(=O)O)cc5)c(=O)n42)c2ccccc2CC3)c1` (configuration not stated), the activity increase over dofetilide control, less the hit threshold was -29%. Next, `Cn1ncc2c(O/N=C(\N)c3ccc(C(F)(F)F)cc3)ncnc21`: -15%; `O=C(Nc1nnc(C2=COCCO2)o1)c1ccc(Br)cc1`: -42%.

Turning to `Cc1cc(C)cc(N(C(=O)c2cc3ccccc3oc2=O)C2C=CS(=O)(=O)C2)c1` (configuration not stated), the activity increase over dofetilide control, less the hit threshold was -13%. Next, `COc1ccc(C(=O)CNc2ccccc2C#N)cc1`: -11%; `Cn1ccnc1C(O)c1cccc(OCc2ccccc2)c1` (configuration not stated): -10%.

Consider `Cc1sc2nc(CN3CCOCC3)[nH]c(=S)c2c1C`, for which the activity increase over dofetilide control, less the hit threshold was 92% (active). Next, `Cc1ccc(CS(=O)(=O)c2ncc(Cl)c(C(=O)Nc3nnc(C)s3)n2)cc1`: -19%. Next, `CCCCCCCC/C=C\CCCCCCCC(=O)O`: 22% (active); `Cc1ccc(CNC(=O)C2=CCN(S(=O)(=O)c3ccc(C)cc3)CC2)cc1`: -24%; `Cc1ccccc1NP(=O)(c1ccccc1)c1nc2ccccc2s1` (configuration not stated): -8%. The result for `CCN1C(=O)C2(/C(=C(\O)c3ccc4c(c3)OCCO4)C(=O)C(=O)N2CCCOC)c2ccccc21` (configuration not stated) reads -11%; that for `COc1ccc(C(=O)CC(=O)C(=O)Nc2ccccc2OC)cc1`, 2% (active); that for `Cc1ccccc1NC(=O)CSc1ccsc1[N+](=O)[O-]`, -6%. Consider `Cc1occc1C(=O)NNC(=S)NC(=O)COc1ccc(Cl)cc1Cl`, for which the activity increase over dofetilide control, less the hit threshold is 100% (active). The result for `CC(C)CCNC(=O)CCc1nnc(Cc2c[nH]c3ccccc23)o1` reads -9%. With `CC1(C)CC(=O)c2c(nn(-c3ccccc3)c2-c2ccncc2)C1`, the activity increase over dofetilide control, less the hit threshold is -7%. The result for `CCCCc1c(O)nc(SCC(=O)O)[nH]c1=O` reads -16%; that for `Cc1oc(-c2cccs2)nc1CN1CCC(C(=O)N2CCCC2)CC1`, -11%; that for `COc1cc(C(=O)Nc2ccc(O)cc2C(=O)O)ccc1OC(C)=O`, 1% (active). As to `O=C(NC(=S)N1CCc2ccccc21)c1ccco1`, the activity increase over dofetilide control, less the hit threshold is -11%. The result for `CC(=O)CSc1ncnc2sc3c(c12)CCC(C)C3` (configuration not stated) reads 72% (active); that for `CN1C(=O)CSc2ccc(NC(=O)N3CCc4ccccc43)cc21`, -10%; that for `O=C(O)COc1ccc(NC(=O)c2ccc3c(c2)C(=O)N(C2CCCCC2)C3=O)cc1`, 4% (active).
